ClpP mod: qHTS Assay for Activators of ClpP | ATP-dependent Clp protease proteolytic subunit (Bacillus subtilis (strain 168)), P80244 | purified B. subtilis ClpP, FRET peptide cleavage, 20 min | Potency, µM (doses to about 57.5 µM), for inactives: at the top dose activity change, negative = active | hit rate 1.9% among 340,000 | AID 651965, 2013; active means well fitted falling curve with a large enough effect; inconclusive means small, poorly fitted or top-dose-only effect; inactive means no such curve, though single readings can be large or run the other way; further: potency means the concentration at half of the fitted maximal effect; the source files actives as falling curves though it sought activators and does not explain the sign; nearly all actives have a fitted effect of over 65% in size
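ClpP 10 microg/mL final, pH 8 Tris/KCl buffer with BSA, glycerol, Tween-20; compound pinned in; FRET-FV substrate; RT 20 min; Ex320/Em430; ΔFRET vs ADEP 5.8 microM, DMSO, no enzyme.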
Menin MLL FP FL: qHTS Assay for Inhibitors Targeting the Menin-MLL Interaction in MLL Related Leukemias: Competition With Fluorescein Labeled MLL-derived Peptide; Fluorescence polarization, fluorescein-MLL peptide displacement from menin; FP activity change, % at 61.4 µM; 290,000 tested, under 10 active; active means well fitted curve in the direction sought with a large enough effect in the polarisation, not every such curve was filed as active; inconclusive means small, poorly fitted or top-dose-only effect, or effect the other way, or a change in a side signal; inactive means no such curve, though single readings can be large or run the other way; the % refers to the polarisation; further: % of control where 0% means no effect
p53 reactivator: qHTS assay for re-activators of p53 using a Luc reporter; Potency, µM (top dose mostly 92.2 µM), without a hit: at the top dose activity change, positive = activation, usual class: activators; H1299 p53-A138V BP100-luciferase reporter, luminescence, 24 h; hit rate 0.063% among 320,000; active means well fitted activation curve with a large enough effect; inconclusive means small, poorly fitted or top-dose-only effect; inactive means no such curve, though single readings can be large or run the other way; further: potency means the concentration at half of the fitted maximal effect; % of control where 0% means no effect; nearly all actives have a fitted effect of over 45% in size
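p53-null H1299 cells stably carrying temperature-sensitive p53-A138V and a BP100-luciferase reporter were pinned with compounds (4-point, 1:5 series) and held 24 hrs at 37 deg C. Luminescence was read 10 min after detection reagent.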
Menin MLL FP TR: qHTS Assay for Inhibitors Targeting the Menin-MLL Interaction in MLL Related Leukemias: Competition With Texas Red Labeled MLL-derived Mutant Peptide | O00255 | Potency, µM (top dose mostly 61.6 µM), for the others: at the top dose FP activity change, negative = inhibition, actives largely listed as inhibitors | Menin + Texas Red MLL mutant peptide, fluorescence polarization | hit rate 0.23% among 270,000 | AID 1768, 2009; active means well fitted inhibition curve with a large enough effect in the polarisation, with a control signal flat, not every such curve was filed as active; inconclusive means small, poorly fitted or top-dose-only effect, or effect the other way, or a change in a side signal; inactive means no such curve, though single readings can be large or run the other way; the % refers to the polarisation; further: potency means the concentration at half of the fitted maximal effect; % of control where 0% means no effect
CXXC DNA block: qHTS Fluorescence Polarization Assay for Inhibitors of MLL CXXC domain - DNA interaction; MLL-CXXC / FITC-HOXA9 DNA fluorescence polarization; Histone-lysine N-methyltransferase 2A (Homo sapiens), Q03164; Potency, µM (titrated, usually from 115 µM), for the others: top-dose activity change, negative = inhibition, actives largely listed as inhibitors; hit rate 0.037% among 290,000; active means well fitted inhibition curve with a large enough effect in the polarisation, with a control signal flat, not every such curve was filed as active; inconclusive means small, poorly fitted or top-dose-only effect, or effect the other way, or a change in a side signal; inactive means no such curve, though single readings can be large or run the other way; the % refers to the polarisation; further: potency means the concentration at half of the fitted maximal effect
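Purified MLL-CXXC (added from a 7 uM solution) was preincubated 5 min at ambient with pinned compounds in 50 mM Tris-HCl pH 7.5, 50 mM NaCl, 1 mM DTT, 0.05% BSA. Fluorescein-labeled HOX-A9 DNA (50 nM solution) followed, 30 min, then polarization read.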
* hit, by the source's call; ? = inconclusive; / = not tested or not shown; [ ] = dose if it differs, or a comment. The sample as a whole holds a higher share of hits than the screen did.

SMILES	ClpP mod	Menin MLL FP FL	p53 reactivator	Menin MLL FP TR	CXXC DNA block
O=C(Nc1nc(-c2ccccn2)cs1)c1cc(Cl)ccc1[N+](=O)[O-]	/	0.8	35.5µM*	?	4.6%
CCOc1ccc2[nH]c(=O)c(C(c3nnnn3C3CCCCC3)N3CCN(C)CC3)cc2c1 (stereo not given)	25.1µM*	0.2	-0.1%	-2.3%	5.1%
Cc1ccc(S(=O)(=O)NC(=O)O[C@@H]2C(=O)c3cc(Br)ccc3O[C@H]2c2ccc3c(c2)OCO3)cc1	/	?	/	-2.2%	/
CCOC(=O)c1cc(-c2ccc(OC)cc2)n(CCC(=O)NC2CCC(C)CC2)c1C (stereo not given)	1.0%	/	/	/	/
CSc1ccc(-c2nc3ccc(C)cn3c2Nc2ccccc2C)cc1	3.55µM*	/	/	/	/
Cc1ccc(OCc2nc3c4c(ncn3n2)-c2ccccc2CC42CCCC2)cc1	?	0.3	2.2%	-6.4%	2.3%
COC(=O)c1ccc2c(=O)[nH]c(CCl)nc2c1	/	-0.6	-6.4%	8.8%	-4.6%
Cc1cc(O)ccc1N/C=C(\C#N)c1nc2ccccc2o1	17.8µM*	-0.3	2.6%	2.4%	12.1%
CN(C1CCCCC1)S(=O)(=O)c1ccc(NC(=O)Cn2nc(-c3ccc(F)cc3)ccc2=O)cc1	-23.7%	3.7	-5.9%	-4.4%	12.2%
Cc1ccc2nc(-c3cccc(N)c3)oc2c1	14.1µM*	-0.1	?	-7.8%	0.5%
CCOC(=O)c1sc(C)c2c1NC1(CCCCCC1)NC2=O	?	-0.9	5.9%	-8.3%	-10.8%
CC(N)C(=O)NCC(=O)NC1CSSCC(C(=O)O)NC(=O)C(CO)NC(=O)C(C(C)O)NC(=O)C(Cc2ccccc2)NC(=O)C(C(C)O)NC(=O)C(CCCCN)NC(=O)C(Cc2c[nH]c3ccccc23)NC(=O)C(Cc2ccccc2)NC(=O)C(Cc2ccccc2)NC(=O)C(CC(N)=O)NC(=O)C(CCCCN)NC1=O (stereo not given)	/	-6.0	/	?	10.8%
Cc1ccc(C(=O)Cn2c3[n+](c4ccccc42)CC(O)CS3)cc1 (stereo not given)	0.1%	-0.2	-1.0%	-7.3%	9.0%
CCOc1cc2[nH]c(=O)n(CCCCC(=O)N3CCN(c4ccc(OC)cc4)CC3)c(=O)c2cc1OCC	-2.8%	/	/	/	/
C=C1CCC(O)C/C1=C/C=C1\CCC[C@]2(C)[C@@H]([C@H](C)/C=C/[C@H](C)C(C)C)CC[C@@H]12 (stereo not given in full)	/	6.3	/	0.5%	-2.0%
Cc1ccc(C2NC(=O)c3ccccc3N2)s1 (stereo not given)	28.2µM*	0.6	?	3.2%	-4.3%
CCOC(=O)N1CCN(C(=S)NC(=O)c2ccc(F)c(F)c2)CC1	28.2µM*	-2.9	-1.3%	4.8%	-4.4%
Cc1ccc(NC(=O)NC(=O)N(C(C)C)S(C)(=O)=O)nc1	35.5µM*	1.0	3.3%	-19.5%	9.1%
CCS(=O)(=O)N1CCc2cc(C(=O)Nc3ccc(OC)c(Cl)c3)ccc21	-12.4%	/	/	/	/
CN(c1ccc(C(=O)Nc2cccnc2)cc1)S(=O)(=O)c1ccccc1	/	-0.5	3.2%	8.4%	1.0%
O=C(Cc1ccc([N+](=O)[O-])cc1)NCc1cccnc1	-9.9%	-1.1	9.1%	-5.1%	-1.4%
CCC1(CC)NC(=O)N(CC(=O)OCc2nc3cc(C(=O)OC)ccc3c(=O)[nH]2)C1=O	28.2µM*	/	1.2%	/	/
N#Cc1cn(-c2ccccc2)nc1-c1cc2ccccc2oc1=O	31.6µM*	3.3	14.6%	-30.8%	-3.6%
COc1ccc(-c2cc(C(=O)N3CCN(c4ccccc4F)CC3)c3ccccc3n2)c(OC)c1	28.2µM*	1.8	/	13.4%	24.9%
Cc1onc(-c2ccccc2)c1C(=O)n1nnc2ccccc21	28.2µM*	1.4	19.4%	-6.1%	-2.8%
SMILES	ClpP mod	Menin MLL FP FL	p53 reactivator	Menin MLL FP TR	CXXC DNA block
Cc1cc(S(=O)(=O)N2CCOCC2)ccc1OCC(=O)Nc1ccc(F)cc1	12.6µM*	-0.6	-3.2%	1.2%	-1.3%
Cc1ccc(S(=O)(=O)NC2(C(=O)O)CCCCC2)cc1	0.0%	-0.7	-4.3%	3.6%	2.5%
CCn1cc(S(=O)(=O)c2ccc(C)cc2C)c(=O)c2cc(F)c(N3CCCC3)cc21	31.6µM*	/	/	/	/
O=C1c2ccccc2NC(c2ccc(Cl)cc2Cl)N1O (stereo not given)	2.5%	0.6	-0.2%	4.7%	4.8%
COc1ccc(CNC(=O)CSc2ncc3c(n2)-c2ccc(Cl)cc2N(Cc2ccc(F)cc2)S3(=O)=O)cc1OC	1.6%	/	/	/	/
CCOC(=O)CS(=O)(=O)c1nc(-c2ccc(F)cc2)cc(C(F)(F)F)n1	22.4µM*	0.0	-39.3%	11.7%	?
CN(N=O)c1ccc(/C=C/c2ccccc2)cc1	-2.0%	/	/	/	/
C[C@@]12CCC=C[C@H]1[C@H](c1ccc(F)c(/C=C/c3ccccc3)c1)N(Cc1ccccc1)C2=O	28.2µM*	4.2	5.6%	/	4.7%
CCOc1cccc(CNc2ccc(O)cc2)c1OCc1ccc(Cl)cc1	-1.3%	-1.3	-3.2%	31.6µM*	-0.8%
CC(C)CCc1c(O)nc(SCC(C)C)[nH]c1=O	31.6µM*	0.3	-2.2%	1.3%	13.6%
CCOC(=O)N1CCC(NC(=O)c2ccc3c(c2)N(Cc2ccc(F)cc2)C(=O)c2ccccc2S3=O)CC1 (stereo not given)	-4.3%	/	/	/	/
Cc1cc(C)c2cc(C#N)c(NCCOC(=O)c3ccccc3C)nc2c1	28.2µM*	0.9	-2.5%	1.1%	?
O=C(CN1CCC(n2nnc3ccccc32)CC1)Nc1ccc2c(c1)CCC2	1.4%	1.1	-11.9%	1.6%	3.7%
C=CCn1c(-c2ccc(C)cc2)nc2ccccc21	7.08µM*	-0.4	7.0%	-21.4%	27.8%
CCOc1ccc(CC(=O)N/N=C/c2cccnc2)cc1OCC	-0.2%	/	-4.3%	/	20.5%
Cc1c(C(=O)OC2CCCCC2)sc2nc[nH]c(=O)c12	28.2µM*	-1.3	11.7%	15.8%	2.6%
CC1CCC(O)C/C1=C\C=C1/CCCC2(C)C1CCC2C(C)/C=C/C(C)C(C)C (stereo not given)	/	4.2	/	?	5.4%
O=c1ccn(Cc2ccccc2)c(SCc2ccccc2)n1	15.8µM*	/	/	/	/
CC1(C)CC(Nc2ccc(Nc3ccccc3)cc2)CC(C)(C)N1	-0.2%	2.5	-17.2%	20µM*	-2.8%
N#Cc1cc2cc3c(cc2nc1N1CCOCC1)OCO3	31.6µM*	-0.3	4.1%	1.4%	-8.1%
COC(=O)C1=C(C(=O)OC)[C@@H]2Nc3ccccc3[C@@]23C[C@@H](C(=O)OC)N(S(=O)(=O)c2c(C)noc2C)C3=N1	/	-0.4[11.7 µM]	/	-16.4%[11.7 µM]	/
O=C(COc1ccc2c(c1)C(=O)CC1(CCCCC1)O2)NCc1ccccc1	-17.2%	3.7	13.3%	-8.8%	-11.8%
CC(C)c1ccc(C2NC(=O)NC3=C2CCc2ccccc23)cc1 (stereo not given)	28.2µM*	6.3	0.7%	?	10.2%
COC(=O)C1=C(C)NC2=C(C(=O)CC(C)(C)C2)C1c1ccsc1 (stereo not given)	28.2µM*	2.4	-3.3%	-3.9%	-2.9%
CC1(C)CC2CC(C)(CN2C(=O)COC(=O)c2cc(Cl)cc(Cl)c2N)C1 (stereo not given)	31.6µM*	-0.8	-1.2%	-0.9%	2.7%
O=C(C[N+]1(CC(O)c2ccccc2)CCOCC1)c1ccccc1 (stereo not given)	-1.2%	/	/	/	/
CCOc1ccc(-n2c(Cc3ccccc3)nnc2SCc2nc(-c3cccs3)no2)cc1	1.7%	/	/	/	/
COc1ccc(S(=O)(=O)c2cnc3ccc(Cl)cc3c2N2CCCCC2C)cc1 (stereo not given)	-0.5%	/	/	/	/
N#Cc1c(-c2cccs2)cc(-c2ccccn2)nc1N	12.6µM*	0.0	?	0.8%	0.4%
C/C=C1\COC(C(=O)NC)(C(F)(F)F)C=C1C=C1CCCCC1 (stereo not given)	/	-2.3	/	1.1%	/
